Reference: PubChem BioAssay

Experiment: changes in parasitized red cell lysis, either direction – P. falciparum Indochina, OD700, 3 h, PSAC antagonist project, primary screen (AID 1156)
Details: P. falciparum-infected erythrocytes, osmotic lysis, higher = more signal, called active from +8 up or from −8 down

z-score, inactive:
CC(C)c1ccc(NN2C(C(O)c3ccc4c(c3)OCO4)C=CC3C(=O)N(c4ccccc4)C(=O)C32)cc1 (stereo unspecified) 0.126
C[C@@H]1CCC2C(=O)N(Cc3ccccc3)C[C@@H](O)CN2[C@H]1c1ccc(Br)cc1 (stereo partly specified) -0.75
O=C1[C@H]2[C@H]3[C@H](O)[C@H](O)CC(=NO[C@@H]4O[C@H](CO)[C@@H](O)[C@H](O)[C@H]4O)[C@H]3CC[C@H]2C(=O)N1Cc1ccc2c(c1)OCO2 0.0435
CC[C@@H](c1ccccc1)n1c(=O)n2n(c1=O)[C@H]1[C@H](O)[C@@H]3O[C@@H]3C(=NOCC=C(C)CCC=C(C)C)[C@H]1CC2 0.0313
CC(C)(C)N1C(=O)[C@H]2[C@H]3[C@H](O)[C@H](O)CC(=NO[C@@H]4O[C@H](CO)[C@@H](O)[C@H](O)[C@H]4O)[C@@H]3CC[C@H]2C1=O -0.689
CC(C)(C)N1C(=O)[C@H]2[C@H]3[C@H](O)[C@H](O)CC(=NOCc4ccccc4)[C@@H]3CC[C@H]2C1=O 0.877
COCCOC(=O)N1C(=O)[C@@]2(c3cc(C#CCNC(N)=O)ccc31)[C@H](c1ccccc1OCCO)N1[C@H](c3ccccc3)[C@H](c3ccccc3)OC(=O)[C@H]1[C@@H]2C(=O)N1CCN(c2ncccn2)CC1 0.793
COc1ccc(O[C@H]2C=C[C@@H](c3ccccc3)O[C@@H]2COC(=O)N2CCCCC2)cc1 -0.0257
CCc1cccc(NC(=O)O[C@H]2[C@H](OC(=O)Nc3ccc4c(c3)OCO4)[C@@H](OC(=O)Nc3ccc4c(c3)OCO4)[C@@H](OC)O[C@@H]2CO)c1 1.37
CCN1C(=O)[C@H]2[C@H]3[C@H](O)[C@H](O)CC(=NOCC=C(C)CCC=C(C)C)[C@H]3CC[C@H]2C1=O -0.527
CC(C)C[C@@H]1NC(=O)[C@H]2C[C@@H](C(=O)O)[C@@H](c3ccc(O)cc3)N2C1=O -1.66
CN(C)C(=O)[C@@]1(Cc2ccccc2)N=C(c2ccc(OCCCO)cc2)O[C@H]1c1ccccc1CN=[N+]=[N-] 0.882
CO[C@@H]1COC(=O)CC=C[C@@H](C)[C@@H]2C=C[C@H](O)[C@@H](COC(=O)CCC[C@H]1C)O2 -0.184
CC(C)CON=C1C[C@@H](O)[C@@H](O)[C@@H]2[C@@H]3C(=O)N(Cc4ccccc4)C(=O)[C@@H]3CC[C@@H]12 0.65
COC(=O)c1c(CC[C@@H](CO)NC(=O)N[C@H](Cc2ccccc2)Cn2cc(-c3ccccc3N)nn2)oc(C(C)=O)c1C(=O)OC 0.845
CO[C@@H]1COC(=O)CCC[C@@H](C)[C@H](OC)COC(=O)CCC[C@H]1C 0.719
CCOC(=O)CCN1C(=O)[C@H]2[C@H]3[C@H](O)[C@H](O)CC(=NOC[C@@H](O)COCc4ccco4)[C@@H]3CC[C@H]2C1=O -0.403
C=COC[C@H]1CN2[C@@H](CC[C@@H](C)[C@@H]2c2ccc(Br)cc2)C(=O)O1 -0.655
O=C1C[C@@H](O)[C@@H](O)[C@@H]2[C@@H]3C(=O)N(c4cccc(Oc5ccccc5)c4)C(=O)[C@@H]3CC[C@@H]12 0.406
COc1ccc([Si](C)(C)[C@@H]2[C@@H](CCO)O[C@]3(C(=O)N(Cc4ccc(NC(C)=O)cc4)c4ccccc43)[C@H]2C)cc1 -0.199
O=C1[C@H]2[C@H]3[C@H](O)[C@H](O)CC(=NO[C@@H]4O[C@H](CO)[C@@H](O)[C@H](O)[C@H]4O)[C@H]3CC[C@H]2C(=O)N1C1CCCCC1 -0.284
COc1ccc(-c2ccc3c(n2)CCCN3CC(O)CN2CCCc3nc(C)c(C)cc32)cc1 (stereo unspecified) 0.661
O=C1CCCC2OC12C(O)CCc1ccccc1 (stereo unspecified) -0.0749
C[C@@H](c1ccccc1)N1C(=O)[C@H]2[C@H]3[C@H](O)[C@H](O)CC(=NNC(=O)OCc4ccccc4)[C@H]3CC[C@H]2C1=O 0.0197
COc1ccc(O[C@H]2C=C[C@@H](c3ccccc3)O[C@@H]2COC(=O)CCC(C)=NOCC[C@@H]2C=C[C@H](OC(C)=O)[C@@H](COC(C)=O)O2)cc1 1
COC(=O)C1=C(C)N(Cc2ccccc2)[C@]23O[C@](C(=O)OC)(C(=O)N2[C@@H]1c1ccccc1)[C@H]1CCOC(=O)[C@H]13 1.3
Cn1c(=O)n2n(c1=O)[C@H]1[C@H](O)[C@@H]3O[C@@H]3C(=NOC[C@@H](O)COCc3ccco3)[C@H]1CC2 0.671
C[C@@H]1CC[C@H]2C(=O)O[C@H](COc3ccc(C(C)(C)C)cc3)CN2[C@H]1c1ccc(Br)cc1 -0.082
C=CC[C@]1(C(=O)NCc2ccccc2)N=C(c2ccc(OCCCO)cc2)O[C@H]1c1ccccc1 0.668
COCCNC(=O)OCC1CCCC2(CC(OC(=O)NCCc3ccc(F)cc3)CC(CCC(=O)N[C@@H](C)C(=O)OC)O2)O1 (stereo partly specified) 0.958
CCOC(=O)CCN1C(=O)[C@H]2[C@H]3[C@H](O)[C@H](O)CC(=NOCc4ccccc4)[C@@H]3CC[C@H]2C1=O -0.059
CCCNC(=O)OC[C@H]1O[C@H](CCON=CC[C@@H]2C=C[C@H](OC(C)=O)[C@@H](COC(C)=O)O2)C=C[C@@H]1Oc1ccc(OC)cc1 0.126
O=C1[C@H]2[C@H]3[C@H](O)[C@H](O)CC(=NOC[C@@H](O)COCc4ccco4)[C@H]3CC[C@H]2C(=O)N1Cc1ccc2c(c1)OCO2 0.107
COC(=O)CC=C[C@@H](C)[C@@H](C=NO[C@@H](C)c1cc(-c2c(C)cc(C)cc2C)no1)OC 0.505
C=C(/C(=C/C[C@@H](OC(=O)c1ccncc1)c1ccc(OCCO)cc1)c1cnc2ccccc2c1)C(C)C -1.77
CC(=O)OC[C@H]1O[C@H](CC=NOC[C@@H](C)[C@H](OCc2ccccc2)C(C)C)C=C[C@@H]1OC(C)=O 0.712
